Measured values: PubChem BioAssay (NCI)
The panel holds about 79,000 compounds, 15% with a hit somewhere; the sample as a whole holds those more often. The source made the active and inactive calls. Rule as the data show it: active = growth inhibition above about 70%; inactive = the rest.

How the values were obtained:
[1] = NCI Yeast Anticancer Drug Screen. Data for the rad52 strain (AID 147);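 also: 0% = growth of vehicle-treated control cultures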; settings: S. cerevisiae rad52 mutant growth inhibition, stronger effect = higher value
Outline: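 Screen used a yeast mutant impaired in DNA repair. After compound exposure, growth was measured. Values reflect inhibition compared with vehicle-treated cells.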

[2] = NCI Yeast Anticancer Drug Screen. Data for the wt1 strain (AID 149);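 also: 0% = growth of vehicle-treated wt1 cultures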; settings: S. cerevisiae wt1 strain (SPY 50644) growth inhibition, stronger effect = higher value
Outline: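 Vehicle-normalised growth inhibition; strain wt1; compound exposure.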

[3] = NCI Yeast Anticancer Drug Screen. Data for the rad50EPP+ strain (AID 151);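 also: 0% = growth of vehicle-treated control cultures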; settings: S. cerevisiae rad50 mutant strain, stronger effect = higher value
Outline: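 Exposing the rad50EPP+ strain to each compound, growth was compared with vehicle-only cultures to give inhibition.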

[4] = NCI Yeast Anticancer Drug Screen. Data for the rad50 strain (AID 155);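 also: 0% = growth of vehicle-only cultures of the same strain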; settings: S. cerevisiae rad50 strain growth inhibition, stronger effect = higher value
Outline: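 A DNA repair-deficient yeast mutant serves as the test organism; compound-induced growth inhibition is calculated against vehicle-treated cells.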

[5] = NCI Yeast Anticancer Drug Screen. Data for the mec2-1 strain (AID 157); settings: S. cerevisiae mec2-1 strain, stronger effect = higher value
Outline: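 Readout is yeast growth inhibition, normalised to vehicle-treated controls, in the mec2-1 strain exposed to compound.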

[6] = NCI Yeast Anticancer Drug Screen. Data for the rad14 strain (AID 159);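 also: 0% = growth of vehicle-treated control cultures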; settings: S. cerevisiae rad14 strain growth inhibition, stronger effect = higher value
Outline: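 Vehicle-treated cultures served as the baseline for growth inhibition of a DNA repair-mutant yeast strain exposed to each compound.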

[7] = NCI Yeast Anticancer Drug Screen. Data for the sgs1 mgt1 strain (AID 161);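 also: 0% = growth of cultures given vehicle only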; settings: S. cerevisiae sgs1 mgt1 strain, stronger effect = higher value
Outline: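 Compounds are added to genetically altered yeast, and growth is compared with cultures given vehicle alone to give percent inhibition.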

[8] = NCI Yeast Anticancer Drug Screen. Data for the CLN2oe strain (AID 163);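 also: 0% = growth of vehicle-only control cultures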; settings: S. cerevisiae CLN2oe strain, stronger effect = higher value
Outline: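 Values reflect how much compound exposure reduced yeast growth, referenced to vehicle-exposed cells. Assay organism is a strain with a defined genetic change affecting cell-cycle control.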

[9] = NCI Yeast Anticancer Drug Screen. Data for the cln2 rad14 strain (AID 165);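 also: 0% = growth equal to vehicle treated cultures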; settings: S. cerevisiae cln2 rad14 strain, stronger effect = higher value
Outline: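 Relative to vehicle controls, growth inhibition of compound-treated cln2 rad14 yeast was recorded.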

[10] = NCI Yeast Anticancer Drug Screen. Data for the bub3 strain (AID 167); settings: S. cerevisiae bub3 mutant strain, stronger effect = higher value
Outline: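 Inhibition values come from growth of compound-treated mutant yeast normalised to vehicle-treated controls.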

[11] = NCI Yeast Anticancer Drug Screen. Data for the wt2 strain (AID 169);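 also: 0% = growth of vehicle-treated yeast cultures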; settings: S. cerevisiae wt2 strain growth inhibition, stronger effect = higher value
Outline: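 Values express reduction in yeast growth under compound treatment, referenced to vehicle-treated cells.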

[12] = NCI Yeast Anticancer Drug Screen. Data for the mlh1 strain (AID 171);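 also: 0% = growth of vehicle-treated control cultures of the same strain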; settings: S. cerevisiae mlh1 strain growth inhibition, stronger effect = higher value
Outline: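 Steps: expose the defined-mutant yeast strain to compound; expose a parallel culture to vehicle; measure growth; express compound effect as inhibition relative to the vehicle culture.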

[13] = NCI Yeast Anticancer Drug Screen. Data for the mlh1 rad18 strain (AID 175); settings: S. cerevisiae mlh1 rad18 strain growth inhibition, stronger effect = higher value
Outline: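 Test agents were incubated with a yeast strain of defined genotype (DNA damage repair defect). Inhibition of growth was derived by comparison with vehicle-exposed cultures.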

[14] = NCI Yeast Anticancer Drug Screen. Data for the rad18 strain (AID 177); settings: S. cerevisiae rad18 mutant growth inhibition, stronger effect = higher value
Outline: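 A genetically defined yeast mutant impaired in DNA damage repair was treated with test compounds, then its growth was measured against cultures receiving vehicle alone.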

[15] = NCI Yeast Anticancer Drug Screen. Data for the mgt1 strain (AID 153); settings: S. cerevisiae mgt1 mutant growth inhibition, stronger effect = higher value
Outline: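 Genetically defined yeast (mgt1) treated with compound; inhibition of growth expressed against vehicle-treated controls.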

[16] = NCI Yeast Anticancer Drug Screen. Data for the sgs1 strain (AID 173);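 also: 0% = growth of vehicle-only control cultures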; settings: S. cerevisiae sgs1 mutant, stronger effect = higher value
Outline: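 Treat defined-mutant yeast with compound; measure growth; calculate inhibition relative to vehicle-treated cells.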

[17] = at 5.0 µM (retest, dose inferred, filed as 0.5)
[18] = at 50.0 µM (retest, dose inferred, filed as 5.0)

Measured: growth inhibition

O=C(CCCN1CCC2(CC1)CC(=O)N(N1CCCCCC1)C2=O)c1ccc(F)cc1
inactive: [1]; at 1.2 µM 23% | [1]; at 3.7 µM 34% | [1]; at 11.0 µM 46% | [1]; at 33.0 µM 53% | [1]; at 100.0 µM 65% | [2]; at 1.2 µM 11% | [2]; at 3.7 µM 24% | [2]; at 11.0 µM 25% | [2]; at 33.0 µM 34% | [2]; at 100.0 µM 41% | [3]; at 1.2 µM -2% | [3]; at 3.7 µM -2% | [3]; at 11.0 µM -1% | [3]; at 33.0 µM -1% | [3]; at 100.0 µM 0% | [4]; at 1.2 µM 29% | [4]; at 3.7 µM 26% | [4]; [17] 14% | [4]; at 11.0 µM 33% | [4]; at 33.0 µM 49% | [4]; [18] 46% | [4]; at 100.0 µM 61% | [5]; at 1.2 µM 25% | [5]; at 3.7 µM 28% | [5]; [17] 13% | [5]; at 11.0 µM 31% | [5]; at 33.0 µM 40% | [5]; [18] 41% | [5]; at 50.0 µM 45.8% | [5]; at 100.0 µM 45% | [6]; at 1.2 µM 45% | [6]; at 3.7 µM 51% | [6]; at 11.0 µM 64% | [7]; [17] 45% | [8]; at 1.2 µM 49% | [8]; at 3.7 µM 45% | [8]; at 11.0 µM 58% | [9]; [17] 63% | [10]; at 1.2 µM 40% | [10]; at 3.7 µM 41% | [10]; [17] 36% | [10]; at 11.0 µM 51% | [10]; at 33.0 µM 61% | [10]; [18] 41% | [10]; at 100.0 µM 66% | [11]; at 1.2 µM 20% | [11]; at 3.7 µM 32% | [11]; at 11.0 µM 41% | [11]; at 33.0 µM 53% | [11]; at 100.0 µM 68% | [12]; at 1.2 µM 25% | [12]; at 3.7 µM 30% | [12]; at 11.0 µM 41% | [12]; at 33.0 µM 52% | [12]; at 100.0 µM 63% | [13]; [17] 25% | [13]; [18] 56% | [14]; at 1.2 µM 29% | [14]; at 3.7 µM 49% | [14]; at 11.0 µM 57% | [14]; at 33.0 µM 66% | [14]; at 100.0 µM 65%
active: [4]; at 50.0 µM 80.8% | [6]; at 33.0 µM 73% | [6]; at 100.0 µM 87% | [7]; [18] 74% | [7]; at 50.0 µM 84.4% | [8]; at 33.0 µM 71% | [8]; at 100.0 µM 79% | [9]; [18] 82% | [9]; at 50.0 µM 72% | [10]; at 50.0 µM 73.3% | [13]; at 50.0 µM 76%

COC(=O)C1=C(C)NC(C)=C(C(=O)OCCCN2CCC(c3ccccc3)(c3ccccc3)CC2)C1c1cccc([N+](=O)[O-])c1 (stereo unspecified)
active: [1]; at 11.0 µM 97% | [1]; at 33.0 µM 97% | [1]; at 100.0 µM 88% | [3]; at 3.7 µM 86% | [3]; at 11.0 µM 88% | [3]; at 33.0 µM 92% | [3]; at 100.0 µM 82% | [15]; at 11.0 µM 98% | [15]; at 33.0 µM 98% | [15]; at 100.0 µM 93% | [4]; at 11.0 µM 97% | [4]; at 33.0 µM 95% | [4]; [18] 99% | [4]; at 50.0 µM 94.5% | [4]; at 100.0 µM 84% | [5]; at 11.0 µM 98% | [5]; at 33.0 µM 98% | [5]; [18] 98% | [5]; at 50.0 µM 95.9% | [5]; at 100.0 µM 92% | [6]; at 3.7 µM 76% | [6]; at 11.0 µM 99% | [6]; at 33.0 µM 98% | [6]; at 100.0 µM 89% | [7]; [18] 98% | [7]; at 50.0 µM 94% | [8]; at 11.0 µM 96% | [8]; at 33.0 µM 98% | [8]; at 100.0 µM 84% | [9]; [18] 98% | [9]; at 50.0 µM 94.2% | [10]; at 11.0 µM 83% | [10]; at 33.0 µM 98% | [10]; [18] 97% | [10]; at 50.0 µM 97% | [10]; at 100.0 µM 90% | [11]; at 11.0 µM 98% | [11]; at 33.0 µM 97% | [11]; at 100.0 µM 91% | [12]; at 11.0 µM 98% | [12]; at 33.0 µM 98% | [12]; at 100.0 µM 92% | [16]; at 11.0 µM 97% | [16]; at 33.0 µM 98% | [16]; at 100.0 µM 91% | [13]; [17] 74% | [13]; [18] 98% | [13]; at 50.0 µM 92.7% | [14]; at 11.0 µM 94% | [14]; at 33.0 µM 97% | [14]; at 100.0 µM 88%
inactive: [1]; at 1.2 µM -8% | [1]; at 3.7 µM 2% | [3]; at 1.2 µM 66% | [15]; at 1.2 µM -5% | [15]; at 3.7 µM 22% | [4]; at 1.2 µM 1% | [4]; at 3.7 µM 48% | [4]; [17] 37% | [5]; at 1.2 µM -1% | [5]; at 3.7 µM 16% | [5]; [17] 9% | [6]; at 1.2 µM 20% | [7]; [17] 50% | [8]; at 1.2 µM -3% | [8]; at 3.7 µM 21% | [9]; [17] 14% | [10]; at 1.2 µM 11% | [10]; at 3.7 µM 16% | [10]; [17] 42% | [11]; at 1.2 µM -4% | [11]; at 3.7 µM 25% | [12]; at 1.2 µM 1% | [12]; at 3.7 µM 51% | [16]; at 1.2 µM -3% | [16]; at 3.7 µM 23% | [14]; at 1.2 µM -7% | [14]; at 3.7 µM 9%

CCN(CC)[P+](c1ccccc1O)(N(CC)CC)N(CC)CC
inactive: [1]; at 1.2 µM -25% | [1]; at 3.7 µM -15% | [1]; at 11.0 µM 17% | [1]; at 33.0 µM 27% | [2]; at 1.2 µM -35% | [2]; at 3.7 µM -25% | [2]; at 11.0 µM 12% | [2]; at 33.0 µM 34% | [15]; at 1.2 µM -42% | [15]; at 3.7 µM -42% | [15]; at 11.0 µM -32% | [15]; at 33.0 µM 13% | [4]; at 1.2 µM -30% | [4]; at 3.7 µM 9% | [4]; [17] 37% | [4]; at 11.0 µM 43% | [4]; at 33.0 µM 54% | [4]; [18] 68% | [4]; at 50.0 µM 61.5% | [5]; at 1.2 µM -78% | [5]; at 3.7 µM -39% | [5]; [17] 28% | [5]; at 11.0 µM 29% | [5]; at 33.0 µM 24% | [5]; [18] 55% | [5]; at 50.0 µM 62.1%
active: [1]; at 100.0 µM 85% | [2]; at 100.0 µM 84% | [15]; at 100.0 µM 76% | [4]; at 100.0 µM 90%
